8 compounds from PubChem BioAssay (NCATS) can be followed below.

Values joined by “and” are separate entries in the source; they are usually repeats but may differ in a detail not shown here. Equal entries are not always repeated. Results filed as inconclusive are left out. Active and inactive are the calls of the source. Unless noted, the call rests on the fitted dose curve; in most records, active means well fitted curve in the direction sought with a large enough effect; inconclusive means small, poorly fitted or top-dose-only effect, or another doubt; inactive means no such curve, though single readings can be large; an effect the other way counts as inactive or inconclusive.

Assay [1] addresses Cytochrome P450 3A4 (Homo sapiens) (UniProt P08684). Description: qHTS Assay for Inhibitors and Substrates of Cytochrome P450 3A4 (AID 884). Further: potency means the concentration at half of the fitted maximal effect; nearly all actives have a fitted effect of over 50% in size. The procedure, abridged:
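Luminescent readout of luciferin produced by CYP3A4 (20 nM) dealkylation of Luciferin-PPXE, 25 uM (its KM). NADPH-driven reaction ran 60 min at RT after 10 min compound preincubation; data scaled to 57 uM ketoconazole as 100% inhibition.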

Assay [2] shares this target. Briefly: qHTS Assay for Activators of Cytochrome P450 3A4 (AID 885). Further: nearly all actives have a fitted effect of over 65% in size. Summed up:
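Activators are scored by enhanced luminescence from CYP3A4 conversion of luciferin-PPXE (25uM, equal to KM) to luciferin, after 60 min at RT with an NADPH-regenerating system.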

A short description of assay [3]: Confirmation and Secondary Assay for Modulators of Hemoglobin Beta Chain Splicing at IVS2 654 locus (AID 910).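 Further: HeLa cells stably carrying EGFP split by mutant beta-globin IVS2-654 intron; % of control where 0% means no effect.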 The procedure, abridged: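 HeLa cells stably expressing EGFP interrupted by β-globin IVS2-654 intron, seeded overnight in Opti-MEM/2% FCS, then treated 2 days at 37 °C. Restored splicing read as total peak GFP intensity per well by laser scanning cytometry (488 nm excitation, 500–520 nm emission); 500 nM antisense PNA as control.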

Assay [4] in a line: Confirmation and Secondary Assay for Modulators of Hemoglobin Beta Chain Splicing at IVS2 705 locus (AID 930).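 Further: HeLa cells stably expressing the EGFP-705 splicing reporter; GFP fluorescence per well restored by corrected splicing of the IVS2-705 intron in EGFP; % of control where 0% means no effect.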 The procedure, abridged:
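HeLa IVS2-705 EGFP reporter cells, 500/well, compound 2 d at 37C; correct splicing yields fluorescent EGFP. Control: 500 nM antisense PNA. Read-out: total peak GFP intensity.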

A short description of assay [5]: qHTS Assay for Lipid Storage Modulators (AID 1519; calls by dose curve; on activity change, negative = inhibition: on the % scale 0 is the no-effect control and ±100 the full control effect). The following applies: Drosophila S3 cells, BODIPY lipid droplet/cell ratio, laser cytometry, cells loaded with oleic acid. The procedure, abridged:
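Cells seeded at 5,000 per well were treated with compounds over a concentration series and loaded with oleic acid (400 uM, as added). Lipid droplet fluorescence (488 nm excitation, 500-530 nm channel) was read by laser-scanning cytometry and normalized to 20 uM Triacsin C.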

For assay [6], the target named is Ubiquitin carboxyl-terminal hydrolase 1 (Homo sapiens) (UniProt O94782). Description: Inhibitors of USP1/UAF1: Pilot qHTS (AID 504865).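 Further: rhodamine fluorescence freed from ubiquitin-rhodamine substrate followed over time; top concentration of the series differs between compounds; on the % scale 0 is the no-effect control and ±100 the full control effect; nearly all actives have a fitted effect of over 35% in size.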 Summed up:
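USP1/UAF1 complex at 1 nM preincubated 15 min at room temperature with compound, then Ub-Rho substrate added at 150 nM final. Fluorescence (480/540 nm) read kinetically in 50 mM HEPES pH 7.8, 0.5 mM EDTA, 1 mM TCEP, 0.1 mg/ml BSA, 0.01% Tween-20.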

A short description of assay [7]: P-glycoprotein substrates identified in KB-3-1 adenocarcinoma cell line, qHTS therapeutic library screen (AID 1346986). Further: nearly all actives have a fitted effect of over 60% in size.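 Further: potency means the concentration at half of the fitted maximal effect; potency is for cytotoxicity meaning loss of cell viability.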 Summed up: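 Viability by CellTiter-Glo after 72 h compound exposure at 37 degree C, 5% CO2. Cytotoxic call: curve class -1.1 to -2.4, maximum response >50%, AC50 < 10 uM, compared across KB-3-1 and P-gp-overexpressing KB-8-5-11.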
A short description of assay [8]: P-glycoprotein substrates identified in KB-8-5-11 adenocarcinoma cell line, qHTS therapeutic library screen (AID 1346987). Further: nearly all actives have a fitted effect of over 65% in size. Further: potency means the concentration at half of the fitted maximal effect. The procedure, abridged:
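In this qHTS, P-gp-rich KB-8-5-11 cells received library compounds across a concentration range. Viability was quantified by luminescence after 72 h at 37 degree C.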

The nature of assay [9]: Primary qHTS for inhibitors of nuclear receptor binding SET domain protein 2 (NSD2) in an isogenic RCH-ACV NSD2 p.E1099K mutant (9B) (AID 1645876). Further: nearly all actives have a fitted effect of over 70% in size. Further: potency means the concentration at half of the fitted maximal effect.
Assay [10] is described as follows: Primary qHTS for inhibitors of nuclear receptor binding SET domain protein 2 (NSD2) in an RCH-ACV wild type WT cells (2C) (AID 1645877). Further: nearly all actives have a fitted effect of over 70% in size. Further: potency means the concentration at half of the fitted maximal effect.
The target in assay [11] is Glutathione peroxidase 1 (Homo sapiens) (UniProt P07203). Briefly: Primary qHTS Assay for Inhibitors of Recombinant Selenoprotein Glutathione Peroxidase 1 (GPX1) (AID 1845191). Further: nearly all actives have a fitted effect of over 65% in size. Further: potency means the concentration at half of the fitted maximal effect. Summed up:
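GR-coupled readout: NADPH consumption tracked by fluorescence, ex 340/em 450 nm, at t=0 and after 15 min at RT. Final mix 10 nM GPX1, 1 mM GSH, 0.5 mM CHP, 0.5 mM NADPH, 100 nM GR, 0.01% BSA, following 30 min enzyme–compound preincubation.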

Assay [12] has as its target Calcium and integrin-binding protein 1 (Homo sapiens) (UniProt Q99828). Briefly: Primary qHTS for Identification of Calcium Integrin Binding Protein 1 (CIB1) Competitor (AID 1508620).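 Further: GST tagged CIB1 binding a fluorescein labelled alphaIIb integrin peptide tracer; top concentration of the series differs between compounds; on the % scale 0 is the no-effect control and ±100 the full control effect.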 The procedure, abridged:
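Fluorescence polarization competition: GST-tagged CIB1 (1 uM final) preincubated with compound 15 min at room temperature, then FITC-labelled alphaIIb peptide (100 nM final) added. After 15 min at room temperature, polarization read at Ex 480/Em 540.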

Assay [13] in a line: qHTS drug screen for cell cycle checkpoint inhibitors in PARPi-resistant BRCA-mutant ovarian cancer cell lines. (AID 1963452; calls by dose curve). The following applies: PEO1/OlaR viability, CellTiter-Glo luminescence, 96 h, stronger effect = lower value. The procedure, abridged: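 PEO1, PEO4 and PEO1/OlaR ovarian cancer cells, 600 per well, exposed 96 h at 37C to a dilution series. Viability read by CellTiter-Glo luminescence, normalized to DMSO and empty wells; activity summarized as Z-AUC.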

The nature of assay [14]: qHTS assay to identify inhibitors of the type 1 interferon - major histocompatibility complex class I in skeletal muscle: Counter screen cell viability and HiBit confirmation (AID 1347412). Further: on the % scale 0 is the no-effect control and ±100 the full control effect; nearly all actives have a fitted effect of over 60% in size. The following applies: iHSKM muscle cells + IFN-b, HiBiT or CellTiter-Glo, 24 h; HiBiT; at 45.9 µM (top of the series). Summed up:
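CRISPR HLA-B*08:01-HiBit immortalized human myoblasts (C25cl48) stimulated with 4 ng/ml IFN-beta and compounds (12-point 1:3, top 46 uM final) for 24 h at 37 C. Duplicate plates read by HiBit lytic luminescence or CellTiter Glo ATP.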

The nature of assay [15]: qHTS to identify inhibitors of the type 1 interferon - major histocompatibility complex class I in skeletal muscle: primary screen against the NCATS Mechanism Interrogation Plate v5.0 (MIPE) Libary (AID 1347411).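 Further: plate controls were vehicle for no effect and reference inhibitor for full effect; nearly all actives have a fitted effect of over 65% in size.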 The procedure, abridged:
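HLA-B HiBit myoblasts, dexamethasone-free medium + 4 ng/ml IFN-b, 24 h compound, 11-pt 1:3 from 46 uM final. Readout: Nano-Glo HiBiT lytic luminescence after 10 min lysis, RT.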

Setting [16] is: measured here: PEO1 parental Z-AUC.

Glutathione peroxidase 1 (Homo sapiens), sequence (P07203 whole entry, looked up): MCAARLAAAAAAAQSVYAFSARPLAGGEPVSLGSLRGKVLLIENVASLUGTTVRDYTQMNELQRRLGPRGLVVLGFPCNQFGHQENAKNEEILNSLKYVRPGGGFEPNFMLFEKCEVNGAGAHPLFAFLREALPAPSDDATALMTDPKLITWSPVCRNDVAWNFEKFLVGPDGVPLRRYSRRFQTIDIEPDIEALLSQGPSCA
Calcium and integrin-binding protein 1 (Homo sapiens), sequence (Q99828 whole entry, looked up): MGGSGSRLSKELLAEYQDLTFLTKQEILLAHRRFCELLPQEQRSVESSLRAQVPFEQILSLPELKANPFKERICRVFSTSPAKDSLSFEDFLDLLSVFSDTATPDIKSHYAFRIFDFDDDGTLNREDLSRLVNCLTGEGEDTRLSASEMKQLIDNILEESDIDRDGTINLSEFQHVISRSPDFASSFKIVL
Cytochrome P450 3A4 (Homo sapiens), sequence (P08684 whole entry, looked up): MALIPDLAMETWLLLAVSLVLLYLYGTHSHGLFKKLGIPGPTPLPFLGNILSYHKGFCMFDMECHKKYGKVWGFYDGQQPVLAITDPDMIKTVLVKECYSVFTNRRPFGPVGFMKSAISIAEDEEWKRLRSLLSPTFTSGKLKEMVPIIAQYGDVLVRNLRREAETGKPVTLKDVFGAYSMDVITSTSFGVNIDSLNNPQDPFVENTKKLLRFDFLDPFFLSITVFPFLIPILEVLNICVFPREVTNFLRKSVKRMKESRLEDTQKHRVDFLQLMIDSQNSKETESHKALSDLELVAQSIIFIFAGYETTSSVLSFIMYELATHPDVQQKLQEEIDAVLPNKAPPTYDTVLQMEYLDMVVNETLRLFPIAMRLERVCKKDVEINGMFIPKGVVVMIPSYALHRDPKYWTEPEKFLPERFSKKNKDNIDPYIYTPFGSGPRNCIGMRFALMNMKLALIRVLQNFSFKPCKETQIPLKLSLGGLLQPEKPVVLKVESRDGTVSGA
Ubiquitin carboxyl-terminal hydrolase 1 (Homo sapiens), sequence (O94782 whole entry, looked up): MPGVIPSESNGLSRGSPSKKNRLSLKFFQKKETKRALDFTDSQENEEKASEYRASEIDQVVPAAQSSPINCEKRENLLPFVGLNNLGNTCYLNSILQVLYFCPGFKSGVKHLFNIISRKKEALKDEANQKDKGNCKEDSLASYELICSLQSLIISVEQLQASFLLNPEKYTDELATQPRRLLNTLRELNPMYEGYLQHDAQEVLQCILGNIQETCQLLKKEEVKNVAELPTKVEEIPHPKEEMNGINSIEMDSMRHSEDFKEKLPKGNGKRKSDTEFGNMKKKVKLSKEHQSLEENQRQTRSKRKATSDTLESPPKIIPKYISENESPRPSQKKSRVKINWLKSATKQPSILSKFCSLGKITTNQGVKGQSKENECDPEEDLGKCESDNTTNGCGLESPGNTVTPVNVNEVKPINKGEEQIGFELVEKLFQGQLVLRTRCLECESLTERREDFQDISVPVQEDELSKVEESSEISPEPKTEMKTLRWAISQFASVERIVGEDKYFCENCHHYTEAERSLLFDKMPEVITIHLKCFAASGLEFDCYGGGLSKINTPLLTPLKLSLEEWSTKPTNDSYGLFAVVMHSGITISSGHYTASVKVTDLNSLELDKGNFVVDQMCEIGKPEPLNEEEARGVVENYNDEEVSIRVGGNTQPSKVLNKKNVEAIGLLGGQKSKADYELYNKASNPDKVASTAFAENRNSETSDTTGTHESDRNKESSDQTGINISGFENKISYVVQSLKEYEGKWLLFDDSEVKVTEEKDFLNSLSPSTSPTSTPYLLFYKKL

For the compound `COc1cc(OC)c2ccc(=O)oc2c1`, the Potency is 31600 nM (active) in assay [1] and 25500 nM (active) in assay [11]. Also, the Potency entry in [2], in assay [6], in assay [7], in assay [8], in assay [9] and in assay [10] was “inactive” each time. The compound was classed as inactive in assay [3] and in assay [4]. Moreover, the activity change, negative = inhibition in [5] (at 57.5 µM (top of the series)) is 13.4% (inactive). The max response in assay [5] (measured here: cell count channel max response) was found to be 9.58%; in assay [5] (measured here: lipid channel max response), 25.2%.

Take `Cc1ccc(NS(=O)(=O)c2cc3c(cc2NC(C)CO)NC(=O)CC3)cc1C` (stereo unspecified): the Potency result in [7], in assay [8] and in [11] was “inactive” throughout. Besides, the result in assay [12] was inactive.

Consider `O=C1CCc2cc(S(=O)(=O)Nc3ccc(F)c(Cl)c3)c(F)cc2N1`, for which the Potency entry in assay [7], in assay [8], in assay [9], in assay [10] and in [11] was “inactive” each time. Also, in assay [12], the outcome was inactive.

As to `CCOC(=O)c1cc2ccc(O)cc2oc1=O`, the Potency result in assay [7], in [8] and in [9] was “inactive” throughout.

Turning to `N#Cc1ccc(-c2c(-c3ncn[nH]3)sc(N3CCOCC3)c2C#N)c(F)c1`, the Potency is 2060 nM (active) in [7]; 5800 nM (active) in assay [8]; 1.03 µM (active) and 934 nM (active) in assay [9]; 651 nM (active) and 1.18 µM (active) in assay [10]. In addition, the Potency result in [11] is “inactive”. Besides, the results for the Z-AUC in assay [13], in [13] (setting [16]) and in [13] (measured here: PEO4 Z-AUC) were -1.04 (inactive), -1.47 and -1.34, respectively. Besides, the activity change, negative = inhibition in assay [14] is -34.7% (inactive).

For the compound `O=C1NC(=O)/C(=C\c2ccc3nccc(-c4ccncc4)c3c2)S1`, the Potency is 1160 nM (active) in [7], 1460 nM (active) in [8], 326 nM (active) in [9] and 366 nM (active) in assay [10].

`Cc1cn(C2OC(CO)C(O)C2F)c(=O)[nH]c1=O` (stereo unspecified): the Potency entry in assay [7], in assay [8], in [9] and in [10] was “inactive” each time.

With `CC(=O)Nc1ccc(C(=O)NC(C)(C)C)cc1`, the Potency entry in assay [7], in [8], in assay [15], in assay [9] and in assay [10] was “inactive” in each case. Also, the results for the Z-AUC in [13], in assay [13] (setting [16]) and in assay [13] (measured here: PEO4 Z-AUC) were 1.04 (inactive), 0.805 and 0.364, respectively.
